# Assay outcomes from PubChem.
# HT1080 IDH1KD tx: toxicity to HT-1080 IDH1 knockdown cells (counter line); HT-1080 IDH1 knockdown viability, ATP luminescence, 48 h; Potency, µM (highest dose often 46.1 µM), for the others: at the highest dose activity, negative = toxicity, most hits filed as cytotoxic; hit rate 2% among 360,000;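 also: potency is read from the fitted curve at half-maximal effect; 0% = DMSO wells and -100% = cell-free medium wells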
#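 IDH1KD HT-1080 cells, 750/well, RPMI + 5% FBS; compound pinned after 2 h settling; 48 h, 37 °C; CellTiter-Glo luminescence; % activity normalised to DMSO and no-cell wells; curves fitted, classed by r2 and efficacy.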
# ELG1 repair inh: ELG1-dependent DNA repair inhibition. HEK293T ELG1-luciferase reporter, luminescence, 16 h; DNA damage induced by 5-fluorouridine. Potency, µM (highest dose often 46.1 µM), without a hit: at the highest dose activity change, negative = inhibition, most hits filed as inhibitors. hit rate 2.3% among 330,000. AID 504467; also: potency is read from the fitted curve at half-maximal effect; nearly all actives have a fitted effect of over 55% in size
#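 DMSO vehicle served as the neutral condition. Each well held 2,000 cells given 5-fluorouridine plus compound; after 16 hr at 37 °C/5% CO2, ONE-Glo was added and luciferase measured 30 min later.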
# IL-1B inflam inh: inflammasome signaling inhibition, IL-1 beta readout; hit rate 4.7% among 360,000; THP-1 LPS/ATP IL-1B secretion, AlphaLISA, 16 h; hits give low values; activity change, % at 57.5 µM; in the data active = activity change below about -50%; inconclusive = mostly about -30% to -49%
#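 THP-1 cells pretreated 1 hr with compounds (up to 57.5 uM final), then stimulated with LPS (250 ng/mL final) plus ATP (1.25 mM final); secreted IL-1B measured by AlphaLISA after 16 hr, decreased signal indicating inhibition.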
# HT1080-NT tox: kills 2HG-producing HT-1080-NT fibrosarcoma cells; AID 686970; hit rate 1.6% among 360,000; HT-1080-NT fibrosarcoma viability, CellTiter-Glo ATP luminescence, 48 h; Potency, µM (series often up to 46.1 µM), for inactives: at the top dose activity, negative = less viability, most hits filed as cytotoxic;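 also: NT is the 2HG producing partner of a matched IDH1 knockdown line; potency is read from the fitted curve at half-maximal effect; 0% = DMSO-treated cells and -100% = media-only wells without cells; nearly all actives have a fitted effect of over 55% in size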
#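 HT-1080-NT fibrosarcoma cells (2HG-overproducing), 750 cells/well in RPMI with 5% FBS, dosed after 2 h and incubated 48 h at 37C. CellTiter-Glo luminescence normalized to DMSO and no-cell wells; concentration-response curves fitted and classed.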
# DT40 TDP1 CPT: growth inhibition of DT40 Tdp1-/-;hTDP1 cells with camptothecin (screen for TDP1 inhibitors) | chicken DT40 Tdp1-/-;hTDP1 cells + 20 nM CPT, ATP luminescence, 48 h | Potency, µM (titrated, usually from 46.2 µM), for inactives: top-dose activity change, negative = growth inhibition, hits mostly inhibitors | hit rate 12% among 420,000; also: potency is read from the fitted curve at half-maximal effect; nearly all actives have a fitted effect of over 55% in size
#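 Cell growth measured by CellTiter-Glo luminescence after a minimum 48 h, 37 C compound exposure with 20 nM CPT in Tdp1-knockout DT40 cells stably expressing hTDP1, seeded 400/well; qHTS titration format.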
# TDP1 cell noCPT: qHTS for Inhibitors of human tyrosyl-DNA phosphodiesterase 1 (TDP1): qHTS in cells in absence of CPT. DT40 Tdp1-/- hTDP1 cells, no CPT, ATP luminescence, 48 h. Potency, µM (doses to about 46.2 µM), for the others: at the highest dose activity change, negative = growth inhibition, actives largely listed as inhibitors. hit rate 15% among 420,000; also: potency is read from the fitted curve at half-maximal effect; nearly all actives have a fitted effect of over 55% in size
#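 Readout: luminescence from CellTiter-Glo after 30 min in the dark at RT. Cells: DT40 Tdp1-/- with stable hTDP1, 400/well. Exposure: compounds alone, ≥48 hr, 37 °C.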
# * marks the source's active call; other numbers are inactive results; ? = inconclusive; . = no result given; [ ] = remark or other dose. An excerpt weighted towards active compounds, which were near 19% of everything screened. Unless noted, calls follow the shape of the dose curve; as a rule, active = well fitted curve in the direction sought with a large enough effect; inconclusive = small, poorly fitted or top-dose-only effect, or another doubt; inactive = no such curve, though single readings can be large; an effect the other way counts as inactive or inconclusive. Unless noted, % is scaled to controls: 0 for no effect and ±100 for the full control effect.
SMILES,HT1080 IDH1KD tx,ELG1 repair inh,IL-1B inflam inh,HT1080-NT tox,DT40 TDP1 CPT,TDP1 cell noCPT
COc1ccc(N2CCN(C(=O)CSc3nc(-c4ccccc4)no3)CC2)cc1,.,.,.,.,-3%,-16%
Cc1ccc(S(=O)(=O)N2CCN(S(=O)(=O)c3ccccc3Br)C2=O)cc1,-1%,-5%,-16,1%,?,?
O=c1c(-c2ccc(F)c(F)c2)nc2cncnc2n1C1CC1,.,.,.,.,-2%,16%
Cc1cccc(C(=O)N=c2c(C#N)cc3c(=O)n4cccc(C)c4nc3n2Cc2ccco2)c1,1%,?,13,-2%,21µM*,?
Cc1ccccc1-n1c(C)nnc1SC(C)C(=O)NCc1ccco1 (stereo unspecified),.,.,.,.,-21%,-3%
Cc1ccccc1C(=O)N/N=C/c1ccc([N+](=O)[O-])s1,8.9µM*,?,-65*,20µM*,16µM*,13µM*
COC(=O)c1cccc(NC(=O)/C=C/c2cccc([N+](=O)[O-])c2)c1,?,?,-19,-25%,?,13µM*
Cc1nc(-c2cn[nH]c2-c2ccc(O)cc2O)cs1,1%,2%,20,5%,-24%,-29%
COc1cc(S(=O)(=O)NC2CC(C)(C)NC(C)(C)C2)c(OC)cc1Cl,20%,-11%,-13,13%,0%,-18%
CCNc1nc(SCC(=O)Nc2ccc(Cl)c(Cl)c2)nc(N2CCOCC2)n1,?,?,-59*,?,?,18µM*
O=c1[nH]cnc2c1ncn2[C@@H]1O[C@H](COS(=O)(=O)O)[C@@H](O)[C@H]1O,-15%,-8%,-4,-1%,3.7µM*,?
Cn1c(=O)c(C(=O)NC2CCCCCC2)c(O)c2ccccc21,4%,27%,32,7%,-6%,-17%
CC1CN(S(=O)(=O)c2cccc(C(=O)Nc3ccc(S(=O)(=O)NC4=NCCCCC4)cc3)c2)CC(C)O1 (stereo unspecified),-1%,-3%,20,-8%,?,?
COc1ccc(NC(=O)NNC(=O)C(C)Oc2ccc3ccccc3c2)cc1 (stereo unspecified),1%,-13%,-8,3%,13%,2%
COc1ccc(-c2cc(NCCc3ccncc3)n3ncnc3n2)cc1,2%,-9%,-66*,-5%,-27%,-20%
O=S(=O)(NCc1nc(N2CCCC2)c2cc(Cl)ccc2n1)c1ccccc1OC(F)(F)F,.,.,.,.,18%[9.04 µM],-27%
N#Cc1ccccc1NC(=O)Nc1cccc(Cl)c1,6%,.,0,3%,11%,-21%
COc1cccc(C(C)(O)c2nc(-c3cccc(C(F)(F)F)c3)cs2)c1 (stereo unspecified),?,.,-7,18µM*,?,?
COc1cccc(NC(=S)Nc2ccc(O)cc2)c1,-12%,?,-15,0%,-18%,19%
Cn1nc(C(=O)N2CCN(S(=O)(=O)c3ccc(Cl)cc3)CC2)c2ccccc2c1=O,-15%,?,12,-12%,?,23µM*
COc1ccc(/C=C/C(=O)Oc2cc(O)cc(O)c2)cc1,-2%,-13%,-16,-8%,7%,3%
CCOc1ccc(N(CC(=O)NCc2ccc(F)cc2)C(=O)c2snc(C(N)=O)c2N)cc1,-2%,16%,6,-9%,4%,-14%
Cc1cc(Cl)c(OCCCn2ccnc2)c(Br)c1,-19%,-17%,-72*,-14%,?,?
COc1ccc2ccn(S(=O)(=O)c3ccccc3)c2c1,-18%,2%,-13,-19%,-15%,?
CN(C)Cc1c(OC(=O)c2ccc(N)cc2)ccc2ccccc12,-21%,.,-4,-13%,-8%,-27%
SMILES,HT1080 IDH1KD tx,ELG1 repair inh,IL-1B inflam inh,HT1080-NT tox,DT40 TDP1 CPT,TDP1 cell noCPT
CCN(C(=O)COC(=O)CNC(=O)c1ccc(C)cc1)c1c(N)n(Cc2ccccc2)c(=O)[nH]c1=O,18%,13%,3,8%,-5%,17%
CC1(C)Cc2c(sc(NC(=O)COc3ccc(Cl)cc3)c2C#N)C(C)(C)N1,?,2%,-70*,?,?,?
COC(=O)c1c(NC(=O)/C(C#N)=C/c2ccccc2)sc2c1CCC2,.,.,.,.,8%,2%
Cc1cc(S(=O)(=O)NCC(c2ccc(N(C)C)cc2)N2CCOCC2)ccc1F (stereo unspecified),.,.,.,.,-25%,-15%
Cc1ccc2oc(=O)c3cnn(CC(=O)N4CCN(c5ccc(F)cc5)CC4)c3c2c1,.,.,.,.,2%,-13%
CC(=O)c1ccc(N2C(=O)CC(N3CCN(S(=O)(=O)c4cc(C)ccc4C)CC3)C2=O)cc1 (stereo unspecified),12%,6%,16,10%,7%,-1%
CCCCn1c(CN2CCN(c3cccc(Cl)c3)CC2)nc2c1c(=O)[nH]c(=O)n2C,3.5µM*,?,39,5µM*,3.3µM*,3.3µM*
Cc1ccccc1NC(=O)c1nc(S(C)(=O)=O)ncc1Cl,15µM*,?,-98*,15µM*,2.3µM*,2.3µM*
CCOc1ccccc1NC(=O)c1ccc(NC(=O)c2ccco2)cc1,-6%,?,-58*,-8%,?,16µM*
Nc1ccn(C2OC(COC(=O)C34CC5CC(CC(C5)C3)C4)C(O)C2O)c(=O)n1 (stereo unspecified),-19%,.,11,-5%,0.052µM*,0.37µM*
NC(=O)C1CCN(C(=O)C2CCC(=O)N(C3CCCCCC3)C2)CC1 (stereo unspecified),4%,0%,0,-2%,-7%,-8%
Cc1ccnc(N/C=C(\C#N)c2nc(-c3cccc(Br)c3)cs2)c1,?,-3%,-8,-11%,21µM*,18µM*
O=C(Nc1ccc(F)c(F)c1)c1cnn2c1NC(=C1CC1)C=C2C(F)F,23%,.,.,28%,16%,-18%
O=c1c(-c2ccc(Cl)cc2)nc2cnc(N3CCNCC3)nc2n1-c1ccccc1,.,.,.,.,4.1µM*,4.6µM*
CCc1ccc(Cn2c(CNS(=O)(=O)c3ccc4c(c3)CCCC4)nc3cccnc32)cc1,.,.,.,.,?,16µM*
